We go through 51 compounds from PubChem BioAssay AID1347076 (National Center for Advancing Translational Sciences (NCATS), 2019).

Hit rate of the full screen: of about 400,000 compounds, about 13,000 (3.2%) were called active. Roughly 18% stayed inconclusive and do not appear here. Many of the other results were omitted from the sample, so actives are more common in it than they were. Values without a mark were called inactive. Calls come from the whole dose curve; as a rule, active = well fitted cell-killing curve with a large enough effect; inconclusive = small, poorly fitted or top-dose-only effect, or effect the other way; inactive = flat fitted curve, though single readings scatter.
% is set by controls: 0 for no effect and ±100 for the full control effect; potency is the fitted concentration of half-maximal effect.

The test in a line: qHTS assay for MDR1-selective chemotherapeutics: Primary screen using the drug-selected MDR subline cells KB-V1. Note: nearly all actives have a fitted effect of over 60% in size. As to conditions: KB-V1 MDR cells viability, CellTiter-Glo, 72 h; series mostly up to 46.1 µM; activity change, negative = cytotoxicity: at the top concentration. The source says: A prime difficulty in effectively treating cancer is the development of cellular resistance to multiple structurally unrelated anticancer drugs, a phenomenon known as multidrug resistance (MDR). […] Numerous strategies to overcome P-gp-mediated MDR have been explored, including the design of drugs that evade recognition and efflux, and development of inhibitors to block efflux and restore drug accumulation. […] An alternative approach is to exploit resistance by identifying drugs that target MDR cells over the non-resistant parental cells from which they were selected. […] The development of MDR1-selective agents represents a new strategy for resolving multidrug resistance, as it remains a long-standing clinical challenge for cancer chemotherapy.
Our goal is to identify compounds that selectively kill P-gp-expressing MDR cells. We will identify MDR1-selective compounds by comparing toxicity of compounds in the screening library against parental, drug-naive (KB-3-1) adenocarcinoma cells as well as their drug-selected MDR sub-line (KB-V1). The differential toxicity of compounds against these two cell lines will be used to identify MDR1-selective compounds, whose cytotoxicity is potentiated, rather than diminished, by P-gp expression. This assay will be utilized to conduct a quantitative high-throughput screen (qHTS) in collaboration with the NIH Chemical Genomics Center to identify selective agents, and probe hits arising from the screen will be validated using secondary assays and characterized through a well-established follow-up research program. This screen was run against the entire NCGC library collection of about 400,000 compounds.
NIH Molecular Libraries Probe Production Network [MLPCN]
NIH Chemical Genomics Center [NCGC]
PI: Michael Gottesman, National Cancer Institute, NIH
Briefly, 5 microL of media containing either KB-V1 cells (columns 1-2, 4-48) are dispensed into Greiner white, treated solid-bottom 1536-well assay plates (media-only control is added to column 3). Compounds are then transferred via Kalypsys pin tool equipped with 1536-pin array (10 nL slotted pins, V&P Scientific, San Diego, CA). Following addition of compound, the plates are incubated at 37 degrees C for 72 hours. CellTiter-Glo (2.5 µL/well) is then added, and the plates are read in a ViewLux reader (Perkin-Elmer, clear luminescence filter, 1 second exposure, 1x binning) following a 10 minute incubation. All cells are dispensed in DMEM phenol-red free media containing 10% FBS.
Library plates were screened starting from the lowest and proceeding to the highest concentration. Vehicle-only plates, with DMSO being pin-transferred to columns 5-48, will be inserted uniformly at the beginning and the end of each library in order to monitor and record any shifts in the background, which can be affected by reagent dispensers or loss in enzyme activity over time. Screening data will be corrected, normalized, and concentration-effect relationships will be derived by using publicly-available NCGC, NCATS curve fitting algorithms (http://ncgc.nih.gov/pub/openhts).
On the technique in general: In qHTS, concentration-response curves come from the screen itself.
Regarding `CCCCCn1c(=O)c(C(=O)Nc2c(C)n(C)n(-c3ccccc3)c2=O)c(O)c2ccccc21`, the Potency is 2.06 µM (active).

Turning to `CC1(C)Cc2c(C#N)c(N3CCNCC3)nc(-c3ccco3)c2CS1`, the “activity change, negative = cytotoxicity” value was -29.5%.

Regarding `COC(=O)C1=C(c2ccc(F)cc2OCc2ccccc2)C[C@@H]2CC[C@H]1N2C(=O)NCc1ccc(OC)c(OC)c1`, the “activity change, negative = cytotoxicity” value is -0.539%.

For `COC(=O)C1=C(c2cc3ccccc3s2)C[C@@H]2CC[C@H]1N2C(=O)NCCO`, the “activity change, negative = cytotoxicity” value is 7.44%.

In the case of `CC(=O)NC(=O)NC(C)Cc1ccccc1` (stereo unspecified), the “activity change, negative = cytotoxicity” value is 13.9%.

On to `O=C1NC(=O)C(Cc2ccccc2)C(=O)N1`, for which the “activity change, negative = cytotoxicity” value is -4.35%.

As for `COC(=O)N1C(c2ccccc2)C1c1ccccc1` (stereo unspecified), the “activity change, negative = cytotoxicity” value was 9.07%.

Consider `COC(=O)C(O)(c1ccc(NC(=O)c2ccco2)c(OC)c1)C(F)(F)F` (stereo unspecified), for which the “activity change, negative = cytotoxicity” value is -1.11%.

With `CC1CCCN1CCC(C(N)=O)(c1ccccc1)c1ccccc1` (stereo unspecified), the “activity change, negative = cytotoxicity” value was -4.22%.

As to `COC(=O)C1=C(c2ccc(F)cc2OCc2ccccc2)C[C@@H]2CC[C@H]1N2C(=O)NCc1ccc(Cl)cc1`, the “activity change, negative = cytotoxicity” value was -28%.

`COC(=O)C1=C(c2ccc(OCc3ccccc3)cc2)C[C@@H]2CC[C@H]1N2C(=O)NCc1ccc(Cl)cc1`: the Potency is 14.6 µM (active).

In the case of `ClC(Cl)(Cl)c1ccccc1`, the “activity change, negative = cytotoxicity” value was 15.8%.

Consider `COc1cc(-n2c(=S)[nH]c3ccc(C)cc3c2=O)c(Cl)cc1Cl`, for which the Potency was 9.2 µM (active).

For the compound `CC(c1ccccc1)(c1ccccc1)c1ccncc1`, the “activity change, negative = cytotoxicity” value is -22.6%.

Turning to `CCOC(=O)C1(c2ccccc2)CCN(CC(O)c2ccc(NC(C)=O)cc2)CC1` (stereo unspecified), the “activity change, negative = cytotoxicity” value is -4.21%.

In the case of `CCCCCCN=C(CC)c1c(O)n(CCCC)c(=O)[nH]c1=O`, the Potency was 5.17 µM (active).

In the case of `COC(=O)C1=C(c2ccc(OCc3ccccc3)cc2)C[C@@H]2CC[C@H]1N2C(=O)NCc1cccc(F)c1`, the Potency is 7.31 µM (active).

Regarding `COC(=O)C1=C(c2ccccc2)C[C@@H]2CC[C@H]1N2C(=O)NCc1ccco1`, the “activity change, negative = cytotoxicity” value is 8.16%.

Consider `CCCCn1c(O)c(C(CC)=NCc2ccco2)c(=O)[nH]c1=O`, for which the Potency is 20.6 µM (active).

`CCCCCn1c(=O)c(C(=O)NCc2ccccc2)c(O)c2ccccc21`: the “activity change, negative = cytotoxicity” value was -27.1%.

Take `N#Cc1ccc(Cn2cc(C(=O)c3ccco3)c3ccccc32)cc1`: the Potency is 18.4 µM (active).

In the case of `COc1ccc(-n2nnnc2C(c2cccc3ccccc23)N2CCC(n3c(=O)[nH]c4ccccc43)CC2)cc1` (stereo unspecified), the “activity change, negative = cytotoxicity” value was -22.8%.

On to `O=C(O)c1cc[c]([Sb](=[O])([OH])[OH])cc1[N+](=O)[O-]`, for which the “activity change, negative = cytotoxicity” value was 19.3%.

As to `COC(=O)C1=C(c2ccc(F)cc2OCc2ccccc2)C[C@@H]2CC[C@H]1N2C(=O)NCc1ccc2[nH]ccc2c1`, the “activity change, negative = cytotoxicity” value is -20.5%.

For `COC(=O)C1=C(c2ccc(F)cc2OCc2ccccc2)C[C@@H]2CC[C@H]1N2C(=O)NCc1ccc(C(C)(C)C)cc1`, the “activity change, negative = cytotoxicity” value was -15.8%.

Turning to `O=C(O)/C=C/c1ccc2c(c1)OCO2`, the “activity change, negative = cytotoxicity” value was -4.19%.

Take `Cc1c(Oc2cc(NN3CCCCC3)c([N+](=O)[O-])cc2[N+](=O)[O-])cccc1[N+](=O)[O-]`: the “activity change, negative = cytotoxicity” value is 0.977%.

For the compound `CCCCn1c(=O)c(C(=O)Nc2ccccc2Cl)c(O)c2ccccc21`, the “activity change, negative = cytotoxicity” value is 6.12%.

For the compound `C[C@H]1CN([C@@H](C)CO)C(=O)CCCn2nncc2CO[C@H]1CN(C)C(=O)Oc1cccc2ccccc12`, the “activity change, negative = cytotoxicity” value was 0.932%.

In the case of `O=C(COC(=O)c1ccccc1)Nc1ccc(Cl)cc1C(=O)c1ccccc1`, the “activity change, negative = cytotoxicity” value was 9.26%.

For the compound `CCOC(=O)CNC(=O)N1Cc2cc(N3CCCCC3)ccc2-n2nncc2C1`, the “activity change, negative = cytotoxicity” value was 1.87%.

On to `Cc1ccc(C(C)C)c(OCC(=O)N2CCN(CC(=O)N3CCOCC3)CC2)c1`, for which the “activity change, negative = cytotoxicity” value was 25.3%.

Regarding `O=C(c1ccccc1[N+](=O)[O-])N1CCC2(CC1)OCCO2`, the Potency entry was “inactive”.

`Cc1ccc(S(=O)(=O)N(C)c2ccc(C(=O)NCC3(N(C)C)CCCCC3)cc2)cc1`: the “activity change, negative = cytotoxicity” value is -25.2%.

On to `C/C(=N/O)c1ccc2ccc3ccccc3c2c1`, for which the Potency was 3.26 µM (active).

Take `O=C1NC(=O)C(CCc2ccccn2)(Cc2cccc(Cl)c2Cl)C(=O)N1c1ccc(Br)cc1` (stereo unspecified): the Potency was 7.31 µM (active).

Consider `CC(Cc1ccccc1)NC=O` (stereo unspecified), for which the “activity change, negative = cytotoxicity” value is 15.5%.

`CCC1(CC(C)c2ccccc2)C(=O)NC(=O)NC1=O` (stereo unspecified): the “activity change, negative = cytotoxicity” value was -16.6%.

With `C[N+]1(C)CCOC(O)(c2ccc(-c3ccc(C4(O)C[N+](C)(C)CCO4)cc3)cc2)C1` (stereo unspecified), the “activity change, negative = cytotoxicity” value is 19.4%.

Regarding `CC(C)CN1Cc2cc(N3CCCCC3)ccc2-n2nncc2C1`, the “activity change, negative = cytotoxicity” value was 15.3%.

With `C[C@]12CCCCC1=CC(=O)C1C2CC[C@@]2(C)C1C[C@@H](F)[C@@H]2O` (stereo partly specified), the “activity change, negative = cytotoxicity” value is -14.1%.

Consider `CC1CNCCN1c1ccc(Cl)cc1` (stereo unspecified), for which the “activity change, negative = cytotoxicity” value is -17.4%.

`O=C(NC1CCCCC1)N1Cc2cc(N3CCCCC3)ccc2-n2nncc2C1`: the “activity change, negative = cytotoxicity” value is 7%.

As for `CCCCCn1c(=O)c(C(=O)NCc2ccccn2)c(O)c2ccccc21`, the Potency was 14.6 µM (active).

As for `Fc1ccc(C2N3CCCN23)cc1` (stereo unspecified), the “activity change, negative = cytotoxicity” value was 11.6%.

For `CC=C(C)C(=O)OC1CCN2CC=C(COC(=O)C(O)(C(C)OC)C(C)(C)O)C12` (stereo unspecified), the “activity change, negative = cytotoxicity” value is -1.56%.

With `Nc1ccc(Cc2ccc(N)c(Cl)c2)cc1Cl`, the “activity change, negative = cytotoxicity” value is -0.293%.

As to `C/C(CCc1c[nH]c2ccccc12)=N\O`, the “activity change, negative = cytotoxicity” value was 2.16%.

Turning to `COC(=O)C1=C(c2ccccc2OCc2ccccc2)C[C@@H]2CC[C@H]1N2C(=O)NCc1ccc(OC)cc1`, the “activity change, negative = cytotoxicity” value is -16%.

In the case of `O=[N+]([O-])c1cnc2ccc3ccccc3c2c1`, the “activity change, negative = cytotoxicity” value was 3.87%.

`O=C(CN1CCCCC1)Nc1ccc(Br)cc1C(=O)c1ccccc1Cl`: the “activity change, negative = cytotoxicity” value is -7.61%.
